Measurements: PubChem BioAssay (NCATS)
Where “and” joins values, the source holds several entries; their conditions need not be identical. Identical values can stand only once. Inconclusive results are not listed. Calls of active or inactive are those of the source. Unless noted, calls come from the whole dose curve; as a rule, active = well fitted curve in the direction sought with a large enough effect; inconclusive = small, poorly fitted or top-dose-only effect, or another doubt; inactive = no such curve, though single readings can be large; an effect the other way counts as inactive or inconclusive.

What was measured:
[1] = P-glycoprotein substrates identified in KB-8-5-11 adenocarcinoma cell line, qHTS therapeutic library screen (AID 1346987); note: nearly all actives have a fitted effect of over 65% in size; note: potency is the fitted concentration of half-maximal effect
How it was run: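 KB-8-5-11: colchicine-selected sub-line of KB-3-1 over-expressing P-gp; assay medium lacked colchicine. 72 h drug exposure at 37 degree C, CellTiter-Glo.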

[2] = system: Zika virus NS2B-NS3 protease; assay: Primary screen GU AMC qHTS for Zika virus inhibitors (AID 1347154);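 note: 0% = no-inhibitor control and -100% = no-enzyme control; nearly all actives have a fitted effect of over 70% in size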
How it was run: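 Fluorogenic AMC-substrate cleavage by noncovalent NS2B-NS3 protease complex (25 nM, pH 8.0 Tris buffer with Tween 20) followed for 15 minutes at room temperature (~20% conversion). Percent inhibition from ex340/em450 signal change, fitted by 4-parameter Hill equation.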

[3] = Primary qHTS for small molecule stabilizers of the endoplasmic reticulum resident proteome: Secreted ER Calcium Modulated Protein (SERCaMP) assay (AID 1508630); note: % is set by controls: 0 for no effect and ±100 for the full control effect
How it was run: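 GLuc-SERCaMP-expressing SH-SY5Y cells, pretreated 16 h with compound, are challenged with thapsigargin to empty ER calcium stores; after 4 h, coelenterazine is added directly to the medium and luminescence is imaged.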

[4] = Primary qHTS for inhibitors of nuclear receptor binding SET domain protein 2 (NSD2) in an isogenic RCH-ACV NSD2 p.E1099K mutant (9B) (AID 1645876); note: nearly all actives have a fitted effect of over 70% in size; note: potency is the fitted concentration of half-maximal effect
[5] = Primary qHTS for inhibitors of nuclear receptor binding SET domain protein 2 (NSD2) in an RCH-ACV wild type WT cells (2C) (AID 1645877); note: nearly all actives have a fitted effect of over 70% in size; note: potency is the fitted concentration of half-maximal effect
[6] = molecular target: Glutathione peroxidase 1 (Homo sapiens) (UniProt P07203); assay: Primary qHTS Assay for Inhibitors of Recombinant Selenoprotein Glutathione Peroxidase 1 (GPX1) (AID 1845191); note: nearly all actives have a fitted effect of over 65% in size
How it was run: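 10 nM GPX1 + cpd, 30 min RT; start w/ 1 mM GSH, 0.5 mM cumene hydroperoxide, 0.5 mM NADPH, 100 nM GR, 0.01% BSA; buffer 50 mM Tris-HCl pH 7.5, 2 mM EDTA, 150 mM NaCl; Fl 340/450, 0 & 15 min.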

[7] = molecular target: Cytochrome P450 1A2 (Homo sapiens) (UniProt P05177); assay: p450-cyp1a2 (AID 410; calls by dose curve;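 note: -100% = full effect of reference inhibitor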)
How it was run: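 Human CYP1A2 (20nM) demethylated Luciferin-ME at its Km (100uM) in 100mM KPO4. After 10 min compound preincubation, NADPH regeneration ran the reaction 60 min at room temperature. Luciferin was read by luminescence, normalized to 57 uM furafylline.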

[8] = NFAT Signaling Pathway (AID 444; active = well fitted curve in either direction with a large enough effect, not every such curve was filed as active;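 note: carbachol stimulus at about its EC50 of 1 µM final; % is set by controls: 0 for no effect and ±100 for the full control effect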); details: Jurkat NFAT-bla M1, carbachol, beta-lactamase ratio, 5 h; at 17.2 µM (top of the series)
How it was run: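 Read-out: CCF4 FRET ratio (460 nm/530 nm) after 1 h RT dye loading, used for %activity and AC50 from titration series. Cells: Jurkat NFAT-β-lactamase/M1 line, treated with compound plus 1 uM carbachol for 5 h, 37 °C.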

[9] = molecular target: Glucocorticoid receptor (Homo sapiens) (UniProt P04150); assay: GR-GFP Redistribution (AID 450;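 active = compounds whose dose series gives a full or clear partial fitted curve of increased nuclear translocation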; note: potency is the fitted concentration of half-maximal effect); details: U2OS GR-GFP nuclear translocation, laser cytometry, 2 h
[10] = molecular target: Glucocorticoid receptor (Homo sapiens) (UniProt P04150); assay: GR-EFC Redistribution (AID 451; calls by dose curve; note: potency is the fitted concentration of half-maximal effect); details: CHO-K1 GR-EFC translocation, beta-gal luminescence, 2 h
How it was run: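 Translocation of GR-ED fusion to nuclear EA restores b-gal, read by luminescence after 1 h room-temperature detection. Engineered CHO-K1 biosensor cells, 1,000/well, exposed 2 h at 37 C to titrations up to 46 uM final.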

[11] = molecular target: Mitogen-activated protein kinase 10 (Mus musculus) (UniProt Q61831); assay: JNK3 AlphaScreen Assay (AID 530; active = well fitted curve in either direction with a large enough effect, not every such curve was filed as active;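 note: kinase came from lysate of stimulated human HepG2 cells; signal reports phosphorylation of biotinylated GST-cJun 1-79 at Ser73 with 10 µM ATP; % is set by controls: 0 for no effect and ±100 for the full control effect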)
How it was run: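 Room-temperature AlphaScreen kinase assay; pre-activated HepG2 lysate as JNK3 source, biotin-GST-cJun(1-79) substrate, 10 uM ATP, compound 15 min preincubation.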

[12] = molecular target: 3',5'-cyclic-AMP phosphodiesterase 4B (Homo sapiens) (UniProt Q07343); assay: qHTS Assay for Inhibitors of PDE-IV (AID 607; active = well fitted activation curve with a large enough effect in the main read-out, with a control signal flat, not every such curve was filed as active; note: % of control where 0% means no effect)
How it was run: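 HEK293 ACTOne cells with CNG channel (1000/well), endogenous PDE4; membrane potential dye, compounds up to 22.9 uM final. Fluorescence Ex 535/Em 590; RO 20-1724 (100 uM final) as reference.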

[13] = molecular target: Cytochrome P450 2C9 (Homo sapiens) (UniProt P11712); assay: qHTS Assay for Inhibitors and Substrates of Cytochrome P450 2C9 (AID 883); note: % is set by controls: 0 for no effect and ±100 for the full control effect; nearly all actives have a fitted effect of over 60% in size
How it was run: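 Turnover of Luciferin-H (100uM, KM) by 10nM human CYP2C9 was measured over 60 min at 37C with NADPH regeneration; inhibitors and some substrates reduce luminescence. Data normalized to sulphaphenazole 57uM.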

[14] = molecular target: Cytochrome P450 3A4 (Homo sapiens) (UniProt P08684); assay: qHTS Assay for Inhibitors and Substrates of Cytochrome P450 3A4 (AID 884); note: % is set by controls: 0 for no effect and ±100 for the full control effect; nearly all actives have a fitted effect of over 50% in size
How it was run: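 20 nM human CYP3A4 with 25 uM Luciferin-PPXE (at KM) in 200 mM KPO4, preincubated 10 min with compound; NADPH regeneration started a 60 min RT reaction. Luciferin detected by luminescence, normalized to 57 uM ketoconazole as full inhibition.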

[15] = molecular target: Cytochrome P450 2D6 (Homo sapiens) (UniProt P10635); assay: qHTS Assay for Inhibitors and Substrates of Cytochrome P450 2D6 (AID 891);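 note: luciferin methyl ether substrate demethylated by CYP2D6 with NADPH regeneration; % is set by controls: 0 for no effect and ±100 for the full control effect; nearly all actives have a fitted effect of over 60% in size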
How it was run: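 Human CYP2D6 (5 nM) with 30 uM Luciferin-ME EGE (at Km) in 100 mM KPO4, compound preincubated 10 min, then NADPH regeneration system for 60 min at room temperature. Luciferin read by luminescence; normalized to 1.43 uM quinidine.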

[16] = molecular target: Cytochrome P450 2C19 (Homo sapiens) (UniProt P33261); assay: qHTS Assay for Inhibitors and Substrates of Cytochrome P450 2C19 (AID 899); note: % is set by controls: 0 for no effect and ±100 for the full control effect; nearly all actives have a fitted effect of over 60% in size
How it was run: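 Reactions contain 5nM enzyme, 10uM Luciferin-H EGE (KM) and 50mM KPO4; compound preincubates 10 min at 37C, NADPH regeneration starts turnover for 60 min. Luminescence after detection reagent gives activity.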

[17] = qHTS Assay for Lipid Storage Modulators (AID 1519; calls by dose curve; for activity change, negative = inhibition: % is set by controls: 0 for no effect and ±100 for the full control effect); details: Drosophila S3 cells, BODIPY lipid droplet/cell ratio, laser cytometry, cells loaded with oleic acid
How it was run: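 Cells seeded at 5,000 per well were treated with compounds over a concentration series and loaded with oleic acid (400 uM, as added). Lipid droplet fluorescence (488 nm excitation, 500-530 nm channel) was read by laser-scanning cytometry and normalized to 20 uM Triacsin C.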

[18] = molecular target: Ubiquitin carboxyl-terminal hydrolase 1 (Homo sapiens) (UniProt O94782); assay: Inhibitors of USP1/UAF1: Pilot qHTS (AID 504865);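 note: rhodamine fluorescence freed from ubiquitin-rhodamine substrate followed over time; top concentration of the series differs between compounds; % is set by controls: 0 for no effect and ±100 for the full control effect; nearly all actives have a fitted effect of over 35% in size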
How it was run: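 1nM USP1/UAF1 + cpd, 15 min RT; start w/ Ub-Rho 150nM final; kinetic FL 480/540 nm, 6 reads q60 s. Buffer 50mM HEPES pH 7.8, 0.5mM EDTA, 1mM TCEP, 0.01% Tween-20, 0.1 mg/ml BSA.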

[19] = P-glycoprotein substrates identified in KB-3-1 adenocarcinoma cell line, qHTS therapeutic library screen (AID 1346986); note: % is set by controls: 0 for no effect and ±100 for the full control effect; nearly all actives have a fitted effect of over 60% in size
How it was run: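 Counter-screen: cherry-picked hits retested in the KB pair and in HEK-293 pcDNA/MDR-19 cells ± tariquidar. Primary screen used 72 h CellTiter-Glo viability in KB-3-1 and KB-8-5-11.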

[20] = qHTS for Inhibitors of the Functional Ribonucleoprotein Complex (vRNP) of Lassa (LASV) Arenavirus: LASV Primary Screen - GLuc reporter signal (AID 1347082; calls by dose curve; tested in HEK293 reporter line)
[21] = molecular target: Luciferin 4-monooxygenase (Photinus pyralis) (UniProt P08659); assay: Biochemical firefly luciferase enzyme assay for NPC (AID 624030);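 note: purified P. pyralis luciferase at 10 nM with luciferin and ATP substrate; 0% = DMSO and -100% = full luciferase inhibition by PTC124 control; nearly all actives have a fitted effect of over 70% in size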
How it was run: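 Direct inhibition of firefly luciferase enzyme (10 nM final, 50 mM Tris Acetate) assessed by luminescence within 5 minutes. Percent activity scaled between DMSO and PTC124 positive control, with concentration-effect curves classified by fit quality and response.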

[22] = qHTS Assay for Identifying Gametocytocidal Compounds (AID 743244);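 note: % is set by controls: 0 for no effect and ±100 for the full control effect; actives lower the fluorescent signal which means gametocytes are killed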; details: P. falciparum 3D7 stage III-V gametocytes, alamarBlue, 72 h; max response: stronger effect = lower value
How it was run: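 Fluorescence at Ex 525/Em 598 nm, recorded 24 h after alamarBlue addition, reports residual metabolic activity of 3D7 gametocytes (stages III–V) following 72 h compound exposure at 37 °C, 5% CO2.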

astro = assay: Drug repurposing screens with cells derived from glioblastoma tumor samples (AID 1345199); details: viability, ATP luminescence, 48 h; series mostly up to 45.9 µM; note: % is set by controls: 0 for no effect and ±100 for the full control effect; nearly all actives have a fitted effect of over 40% in size
How it was run: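 Four patient lines of CD133+ GBM neurospheres were screened at several concentrations; hits were retested in those lines plus three slower-growing GBM lines, using 48-hour treatment and ATP-based viability.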

[23] = qHTS for Inhibitors of the Functional Ribonucleoprotein Complex (vRNP) of Lassa (LASV) Arenavirus: Viability assay - alamar blue signal for LASV Primary Screen (AID 1347083; calls by dose curve; tested in HEK293 reporter line; note: nearly all actives have a fitted effect of over 80% in size; note: potency is the fitted concentration of half-maximal effect)
[24] = qHTS for Inhibitors of the Functional Ribonucleoprotein Complex (vRNP) of Lymphocytic Choriomeningitis Arenaviruses (LCMV): Viability assay - alamar blue signal for LCMV Primary Screen (AID 1347085; calls by dose curve; tested in HEK293 reporter line; note: nearly all actives have a fitted effect of over 80% in size; note: potency is the fitted concentration of half-maximal effect)

Glucocorticoid receptor (Homo sapiens), sequence (P04150 whole entry, looked up, the tested form may be a part): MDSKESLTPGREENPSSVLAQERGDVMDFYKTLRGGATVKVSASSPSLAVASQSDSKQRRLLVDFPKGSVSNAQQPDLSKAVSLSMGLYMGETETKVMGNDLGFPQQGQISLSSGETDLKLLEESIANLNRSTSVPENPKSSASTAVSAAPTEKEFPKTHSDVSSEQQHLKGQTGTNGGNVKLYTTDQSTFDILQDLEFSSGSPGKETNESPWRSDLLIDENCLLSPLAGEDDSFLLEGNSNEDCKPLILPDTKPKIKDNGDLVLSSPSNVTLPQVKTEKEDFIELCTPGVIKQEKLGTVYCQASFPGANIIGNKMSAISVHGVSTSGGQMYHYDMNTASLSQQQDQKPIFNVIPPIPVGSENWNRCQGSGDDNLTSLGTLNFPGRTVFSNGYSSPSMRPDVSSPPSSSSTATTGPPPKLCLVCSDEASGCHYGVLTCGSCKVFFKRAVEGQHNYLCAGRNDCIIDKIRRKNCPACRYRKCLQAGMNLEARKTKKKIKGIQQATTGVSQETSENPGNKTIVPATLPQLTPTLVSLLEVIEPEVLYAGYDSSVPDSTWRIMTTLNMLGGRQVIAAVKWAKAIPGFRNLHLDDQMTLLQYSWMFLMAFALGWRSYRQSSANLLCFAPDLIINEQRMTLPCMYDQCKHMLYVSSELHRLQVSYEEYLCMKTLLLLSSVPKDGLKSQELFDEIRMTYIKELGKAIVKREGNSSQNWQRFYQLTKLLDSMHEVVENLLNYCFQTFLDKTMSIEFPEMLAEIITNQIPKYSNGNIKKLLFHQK
Cytochrome P450 2C9 (Homo sapiens), sequence (P11712 whole entry, looked up): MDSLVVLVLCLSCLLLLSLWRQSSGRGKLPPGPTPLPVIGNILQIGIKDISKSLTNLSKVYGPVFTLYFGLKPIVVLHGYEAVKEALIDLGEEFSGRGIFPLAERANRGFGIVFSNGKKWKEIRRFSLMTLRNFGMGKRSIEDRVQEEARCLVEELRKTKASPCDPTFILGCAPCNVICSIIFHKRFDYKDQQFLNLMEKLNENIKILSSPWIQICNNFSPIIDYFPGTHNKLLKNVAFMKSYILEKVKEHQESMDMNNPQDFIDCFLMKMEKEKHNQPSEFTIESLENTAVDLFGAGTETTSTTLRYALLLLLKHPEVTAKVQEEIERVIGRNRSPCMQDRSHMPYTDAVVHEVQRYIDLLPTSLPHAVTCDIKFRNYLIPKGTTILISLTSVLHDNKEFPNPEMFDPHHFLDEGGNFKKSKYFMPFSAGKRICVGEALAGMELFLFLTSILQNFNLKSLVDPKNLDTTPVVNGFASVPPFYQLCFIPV
Glutathione peroxidase 1 (Homo sapiens), sequence (P07203 whole entry, looked up): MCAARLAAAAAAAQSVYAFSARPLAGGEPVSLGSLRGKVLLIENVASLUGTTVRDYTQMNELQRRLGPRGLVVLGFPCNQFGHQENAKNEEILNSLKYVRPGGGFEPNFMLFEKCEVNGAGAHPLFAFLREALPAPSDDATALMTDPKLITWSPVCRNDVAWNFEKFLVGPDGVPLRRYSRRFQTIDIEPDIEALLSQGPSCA
Cytochrome P450 1A2 (Homo sapiens), sequence (P05177 whole entry, looked up): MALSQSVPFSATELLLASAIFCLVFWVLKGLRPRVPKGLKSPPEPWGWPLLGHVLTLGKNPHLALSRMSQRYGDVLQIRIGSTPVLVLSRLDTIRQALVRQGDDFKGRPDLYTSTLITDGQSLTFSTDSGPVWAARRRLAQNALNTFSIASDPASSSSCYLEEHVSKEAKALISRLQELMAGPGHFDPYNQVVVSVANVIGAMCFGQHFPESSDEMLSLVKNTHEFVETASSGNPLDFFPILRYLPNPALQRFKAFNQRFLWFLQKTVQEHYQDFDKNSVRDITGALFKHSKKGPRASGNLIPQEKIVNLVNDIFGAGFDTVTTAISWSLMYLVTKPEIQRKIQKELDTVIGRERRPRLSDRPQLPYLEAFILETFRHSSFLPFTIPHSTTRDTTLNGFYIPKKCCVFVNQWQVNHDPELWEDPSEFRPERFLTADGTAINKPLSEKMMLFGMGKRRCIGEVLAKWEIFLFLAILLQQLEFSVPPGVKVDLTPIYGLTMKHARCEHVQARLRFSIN
Cytochrome P450 2D6 (Homo sapiens), sequence (P10635 whole entry, looked up): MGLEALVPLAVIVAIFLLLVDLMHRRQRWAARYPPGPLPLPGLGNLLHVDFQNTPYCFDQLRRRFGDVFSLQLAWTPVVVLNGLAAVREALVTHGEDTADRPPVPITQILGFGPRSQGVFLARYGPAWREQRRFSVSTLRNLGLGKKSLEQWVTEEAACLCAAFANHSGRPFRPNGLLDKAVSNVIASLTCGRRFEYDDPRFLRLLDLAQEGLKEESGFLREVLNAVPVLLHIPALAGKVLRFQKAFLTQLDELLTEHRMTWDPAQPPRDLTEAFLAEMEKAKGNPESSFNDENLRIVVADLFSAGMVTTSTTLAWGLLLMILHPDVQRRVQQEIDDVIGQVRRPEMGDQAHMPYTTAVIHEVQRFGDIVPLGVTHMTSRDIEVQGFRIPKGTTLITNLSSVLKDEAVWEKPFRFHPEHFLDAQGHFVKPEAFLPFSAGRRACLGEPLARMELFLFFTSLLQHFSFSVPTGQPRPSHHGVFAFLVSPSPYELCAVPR
Ubiquitin carboxyl-terminal hydrolase 1 (Homo sapiens), sequence (O94782 whole entry, looked up): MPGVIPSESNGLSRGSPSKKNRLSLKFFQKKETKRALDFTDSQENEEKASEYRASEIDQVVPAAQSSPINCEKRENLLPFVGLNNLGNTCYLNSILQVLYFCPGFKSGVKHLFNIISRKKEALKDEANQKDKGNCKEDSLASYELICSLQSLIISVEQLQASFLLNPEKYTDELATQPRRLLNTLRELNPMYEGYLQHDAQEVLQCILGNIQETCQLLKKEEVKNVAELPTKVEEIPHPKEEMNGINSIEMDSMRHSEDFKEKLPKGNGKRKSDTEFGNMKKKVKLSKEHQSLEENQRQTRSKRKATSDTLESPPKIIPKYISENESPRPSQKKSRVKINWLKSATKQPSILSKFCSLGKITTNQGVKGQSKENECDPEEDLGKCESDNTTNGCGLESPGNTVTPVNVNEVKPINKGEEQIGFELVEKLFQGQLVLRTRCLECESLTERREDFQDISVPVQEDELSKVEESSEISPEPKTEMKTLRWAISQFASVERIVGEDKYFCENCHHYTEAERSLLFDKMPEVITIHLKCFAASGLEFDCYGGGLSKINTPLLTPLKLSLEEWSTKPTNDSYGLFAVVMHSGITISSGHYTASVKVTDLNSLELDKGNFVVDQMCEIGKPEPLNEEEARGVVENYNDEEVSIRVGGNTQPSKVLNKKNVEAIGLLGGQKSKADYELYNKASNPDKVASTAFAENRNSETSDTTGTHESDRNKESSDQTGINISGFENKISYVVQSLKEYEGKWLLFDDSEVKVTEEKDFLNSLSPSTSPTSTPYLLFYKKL
Cytochrome P450 3A4 (Homo sapiens), sequence (P08684 whole entry, looked up): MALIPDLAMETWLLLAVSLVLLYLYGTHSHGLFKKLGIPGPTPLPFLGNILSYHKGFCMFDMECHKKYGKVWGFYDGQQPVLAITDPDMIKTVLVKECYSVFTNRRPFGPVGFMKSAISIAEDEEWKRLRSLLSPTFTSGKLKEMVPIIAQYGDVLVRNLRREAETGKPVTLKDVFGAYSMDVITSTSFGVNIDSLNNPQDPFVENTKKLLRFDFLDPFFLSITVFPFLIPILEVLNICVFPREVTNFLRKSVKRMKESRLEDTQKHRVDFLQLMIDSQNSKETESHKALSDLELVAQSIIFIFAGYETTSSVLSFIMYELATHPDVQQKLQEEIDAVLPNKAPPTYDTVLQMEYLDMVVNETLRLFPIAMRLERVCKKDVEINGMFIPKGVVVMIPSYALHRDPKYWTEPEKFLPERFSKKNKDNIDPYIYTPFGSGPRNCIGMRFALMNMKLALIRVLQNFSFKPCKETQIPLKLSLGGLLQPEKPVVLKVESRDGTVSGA
Cytochrome P450 2C19 (Homo sapiens), sequence (P33261 whole entry, looked up): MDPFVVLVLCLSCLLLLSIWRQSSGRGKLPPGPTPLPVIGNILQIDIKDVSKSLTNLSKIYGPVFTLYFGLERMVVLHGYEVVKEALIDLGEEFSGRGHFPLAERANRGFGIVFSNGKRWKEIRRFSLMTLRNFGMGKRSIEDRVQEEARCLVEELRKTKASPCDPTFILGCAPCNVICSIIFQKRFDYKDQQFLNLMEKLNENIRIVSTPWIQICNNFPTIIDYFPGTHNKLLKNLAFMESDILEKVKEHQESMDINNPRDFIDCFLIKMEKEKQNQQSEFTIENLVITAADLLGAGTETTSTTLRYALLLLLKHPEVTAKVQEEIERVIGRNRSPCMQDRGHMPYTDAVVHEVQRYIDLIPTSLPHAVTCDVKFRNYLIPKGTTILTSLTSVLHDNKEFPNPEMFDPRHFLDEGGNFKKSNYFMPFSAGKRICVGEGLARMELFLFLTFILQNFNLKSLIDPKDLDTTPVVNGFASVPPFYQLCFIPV
3',5'-cyclic-AMP phosphodiesterase 4B (Homo sapiens), sequence (Q07343 whole entry, looked up): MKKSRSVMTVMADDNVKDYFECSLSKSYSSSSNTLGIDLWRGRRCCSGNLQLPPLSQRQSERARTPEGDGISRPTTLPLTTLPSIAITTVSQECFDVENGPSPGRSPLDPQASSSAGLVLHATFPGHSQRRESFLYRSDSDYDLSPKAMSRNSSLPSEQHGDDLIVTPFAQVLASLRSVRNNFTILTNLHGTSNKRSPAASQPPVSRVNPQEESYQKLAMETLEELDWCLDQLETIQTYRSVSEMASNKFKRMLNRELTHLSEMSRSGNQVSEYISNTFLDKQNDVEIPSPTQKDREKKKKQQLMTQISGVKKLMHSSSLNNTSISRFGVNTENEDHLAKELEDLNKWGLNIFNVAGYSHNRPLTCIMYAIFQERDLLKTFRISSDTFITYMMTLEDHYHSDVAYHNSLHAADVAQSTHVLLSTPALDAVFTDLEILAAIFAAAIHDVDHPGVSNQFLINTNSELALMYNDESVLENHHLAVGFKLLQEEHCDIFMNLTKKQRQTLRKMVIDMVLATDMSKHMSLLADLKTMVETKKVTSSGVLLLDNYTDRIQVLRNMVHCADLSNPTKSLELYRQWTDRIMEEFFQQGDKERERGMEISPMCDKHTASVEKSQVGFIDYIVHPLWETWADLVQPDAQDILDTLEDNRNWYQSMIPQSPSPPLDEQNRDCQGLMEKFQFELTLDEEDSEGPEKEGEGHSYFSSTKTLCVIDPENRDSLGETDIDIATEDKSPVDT

O=C1NC(=O)c2c1c1c3ccccc3n3c1c1c2c2ccccc2n1C1CCC3O1
inactive: Potency [2] | Potency [3] | Potency [6]
active: Potency [1] 3.66 µM | Potency [4] 517 nM | Potency [5] 731 nM

COc1ccn(C)c(=O)c1C#N
5.59% and -19.6%: max response ([17]; measured here: lipid channel max response)
4.19% and -22.1%: max response ([17]; measured here: cell count channel max response)
inactive: Potency [7] | activity change, negative = inhibition [8] 6.67% | Potency [9] > 20.6 µM and > 46 µM | Potency [10] > 20.6 µM and > 46 µM | outcome [11] | Potency [12] | Potency [13] | Potency [14] | Potency [15] | Potency [16] | activity change, negative = inhibition ([17]; at 25.7 µM (top of the series)) -0.52% | activity change, negative = inhibition ([17]; at 57.5 µM (top of the series)) 1.07% | Potency [18] | Potency [19] | Potency [1] | Potency [4] | Potency [5] | Potency [6]

CC[C@H]1OC(=O)[C@H](C)[C@@H](O[C@H]2C[C@@](C)(OC)[C@@H](O)[C@H](C)O2)[C@H](C)[C@@H](O[C@@H]2O[C@H](C)C[C@H](N(C)C)[C@@H]2O)[C@](C)(OC)C[C@@H](C)C(=O)[C@H](C)[C@@H](O)[C@]1(C)O
inactive: Potency [20]

CC[C@@H](O)C(C[C@@H](C)N(C)C)(c1ccccc1)c1ccccc1
inactive: Potency [21] | max response [22] 5.08% | Potency (astro)

C=C(C)C(Cc1c(OC)ccc(C(=O)/C=C/c2ccc(O)cc2)c1O)OO (stereo not drawn)
inactive: Potency [20] | Potency [23] | Potency [24]

O=C(O)CCNc1cc(N2CCc3ccccc3CC2)nc(-c2ccccn2)n1
inactive: Potency [20] | Potency [23]

CN[C@@H]1CN(c2ccc3c(=O)c(C(=O)O)cn(-c4nccs4)c3n2)C[C@@H]1OC
active: Potency [23] 10.6 µM | Potency [24] 15 µM
inactive: Potency [20]
